# Results taken from ChEMBL document CHEMBL4888484, “Replenishing the malaria drug discovery pipeline: Screening and hit evaluation of the MMV Hit Generation Library 1 (HGL1) against asexual blood stage Plasmodium falciparum ,using a nano luciferase reporter read-out” (2022).
# Hit rate of the full screen: of about 4,800 compounds, about 420 (8.8%) showed an effect of 50% or more. This excerpt belongs to a sample that is enriched for strong results.
# Tested on: Plasmodium falciparum
# Test: Confirmatory screen in NF54 nanoGlo assay, in single point, at 2uM, 72h
# Type: functional, Erythrocyte
# Conditions: timepoint 72 hour
row,Compound,% Inhibition [%]
1,CN(C)CCNCc1ccc(Cl)c(Cl)c1,-11
2,CC(=O)N(Cc1ccccc1OCc1c(Cl)cccc1Cl)c1ccc2oc(-c3ccccc3)nc2c1,-13
3,CCc1c(NC(=O)[C@@H](C)C2CC2)nnn1CCc1ccc(OC)cc1,-1
4,Cc1cccc(CC(=O)N[C@@H](C)CCC(=O)O)c1,4
5,O=C(Nc1ccncc1)c1nc(N2CCCC2)ncc1Br,-5
6,Cc1cc2nc(C)c(=O)n(CCC(=O)NCCCN(C)C3CCCCC3)c2cc1C,0
7,CN(c1ccc(Cl)cn1)S(=O)(=O)c1ccc2ncccc2c1,-22
8,CC[C@@H](c1ccncc1)N(C)Cc1cc(-c2ccc(Cl)cc2)no1,-6
9,CCNC(=O)c1csc(COc2ccc3c(c2)[C@H](c2ccc(C)cc2)N(C(=O)CC(C)C)CC3)n1,36
10,CNC(=O)[C@@H]1C[C@H](NCc2cc(OC)c(OC)c(OC)c2)CN1CC(c1ccccc1)c1ccccc1,63
11,CCc1ccc(NC(=O)c2sc3nc(C)c(C(=O)Nc4ccc(C)cc4C)c(-c4ccccc4Cl)c3c2N)cc1,16
12,Cn1c(N2CCN(Cc3ccc4c(c3)OCO4)CC2)cc(=O)n(C)c1=O,-12
13,O=C(N[C@H]1CCCc2occc21)c1ccco1,0
14,CC(C)[C@@H]1CCc2ccccc2N1Cc1nc(N)nc(N(C)C)n1,-4
15,CCN1c2cc(C(=O)NCc3ccncc3)ccc2C(=O)N2CCCC[C@H]21,-2
16,CCn1c(C)c(C)c2cc(C(=O)Nc3cccc(S(=O)(=O)N4CCOCC4)c3)ccc21,0
17,CCC[C@H]1C(=O)NCCN1C(=O)c1cnn(CC2CCOCC2)c1C,8
18,CN(C)c1nc(CN2CCC[C@H](c3n[nH]c(-c4ccccc4)n3)C2)ns1,-1
19,CCN1CCN(c2cccc(NC(=O)c3cc(F)cc4c(=O)c5cc(F)ccc5[nH]c34)c2)CC1,97
20,CC(C)c1nc(C(=O)Nc2[nH]c(=O)ncc2F)cs1,92
21,Cc1nn(Cc2ccccc2)c2nc(C3CC3)cc(C(=O)N3CCOCC3)c12,3
22,Cc1ccc(/N=C(/Nc2ccc(Br)cc2)c2cc(C(C)(C)C)c(O)c(C(C)(C)C)c2)cc1,-15
23,Cc1cc(C(=O)Nc2cc(C)nn2C)nc(N(C)C)n1,-1
24,Cc1cc(=O)[nH]c(-n2nc(C3CC3)cc2NC(=O)C(C)(C)Oc2ccc(Cl)cc2)n1,85
25,Cc1ccc(CC(=O)N2CCC(NC(=O)OC(C)(C)C)CC2C)o1 (configuration not stated),-7

row,Compound,% Inhibition [%]
1,CC(C)CC(=O)N=c1nc(S)ss1,-4
2,Cc1cccc(C(=O)Nc2c(C#N)c(-c3ccccc3)c(-c3ccccc3)n2Cc2ccccc2)c1,3
3,O=C(Nc1[nH]c(=O)ncc1F)c1cc(F)c(F)cc1Br,95
4,CCn1cc(C(=O)O)c(=O)c2cc(F)c(N3CCN(S(=O)(=O)c4ccccc4)CC3)cc21,-10
5,COc1ccc([C@@H]2C=C(c3ccc(Cl)cc3)N=C3NC(NC(=O)c4ccccc4OC)=NN32)cc1,97
6,Cc1ccc(C(=O)N2CCC(N3C(=O)[C@H]4CCCN4C3=O)CC2)cc1,-9
7,CC1(C)C[C@@H](NC(=O)COc2ccc(CO)cc2)CCO1,-1
8,C=CCN1C(=O)OC(C)(CCC=C(C)C)C1(C)O (configuration not stated),9
9,COc1cccc(S(=O)(=O)N2CCC(OCCOCc3ccccc3)CC2)c1,-3
10,O=c1[nH]c2ccccc2c(NCc2ccccc2)c1N1CCN(c2ccccc2)CC1,5
11,Cc1ccc(OCc2cccc(-c3nc4c5cn[nH]c5ncn4n3)c2)c(C)c1,-7
12,CN(C)CCCNCc1ccc(Cl)cc1Cl,-3
13,O=S(=O)(Nc1ccc(F)cc1OCC1CC1)c1cn[nH]c1,-12
14,COc1ccc(CNC(=O)[C@H](C)n2ccc3cc(S(=O)(=O)N4CCCC4)ccc32)cc1OC,0
15,CCCNC(=O)C[C@H](C)CC(=O)NCCc1ccc(OC)c(OC)c1,4
16,Cc1[nH]ccc(=O)c1Cc1c(Cl)cccc1Cl,-16
17,CC1(C)OCc2cc(CNc3ccc4oc(=O)[nH]c4c3)ccc2O1,93
18,CCn1cc(C#N)c(=O)c2cc(F)c(N3CCN(Cc4ccccc4)CC3)cc21,69
19,Cn1c(=O)c2c(ncn2CC(=O)N(Cc2ccccc2)C2CC2)n(C)c1=O,-4
20,COCC[C@](C)(O)CNC(=O)Nc1ccccc1,1
21,CCOc1cc(CNc2cccc3ccccc23)cc(Br)c1OCC(=O)NC(C)(C)C,89
22,CCC(CC)C(=O)Nc1cc(C2CC2)nn1-c1nc(-c2ccccc2)cc(=O)[nH]1,50
23,CCCn1nccc1C(=O)NCCCn1ncc2c(C)cccc21,-2
24,O=C(c1cc2c(s1)CCCC2)N1CCC[C@H](c2nnc3ccccn23)C1,-17
25,Cc1cc(=O)n(CC(=O)N2CCC(C)CC2)c(-c2ccc(F)cc2)n1,-4

row,Compound,% Inhibition [%]
1,COc1ccc(-n2nc(C(=O)N3CCN(c4ccccc4)CC3)c(=O)cc2OC)cc1,-5
2,Cc1cc(C(=O)NCc2ccco2)nn1C(F)F,-13
3,COc1ccc(-c2[nH]ncc2C(=O)NCC2CCCCC2)cc1OC,2
4,O=C(c1ccccc1F)N(Cc1nccn1Cc1ccccc1F)CC1CC1,20
5,O=C(Nc1ccc(N2CCOCC2)cc1)Nc1ccc(F)cc1F,1
6,COc1ccc(-c2nn3c(N4CCN(CC=Cc5ccccc5)CC4)cc(C)nc3c2C)cc1OC,55
7,COc1ccc(C2CC(c3ccccc3)N(C(C)=O)c3ncnn32)cc1 (configuration not stated),-9
8,COc1cccc(CNCc2ccccc2)c1OCc1ccccc1Cl,-1
9,COc1ccc(S(=O)(=O)N(CC(=O)N2CCN(Cc3ccc4c(c3)OCO4)CC2)C2CCCCC2)cc1OC,-3
10,COc1cccc(Cn2nccc2NC(=O)C2CCOCC2)c1OC,-3
11,O=C1CC(c2cccc(Br)c2)N(S(=O)Oc2ccccc2)c2ccccc21 (configuration not stated),4
12,O=C(c1coc(-c2ccccc2)n1)N1CCc2cc(Br)ccc21,-4
13,Cc1nn(C)cc1[C@@H]1CC(=O)Nc2c1cnn2C(C)(C)C,-14
14,Cc1cccc(-c2nc3nc(C)c(CC(=O)N4CCCCC4)c(C)n3n2)c1,1
15,O=C(Nc1ccccc1)N1CCC[C@H]1c1ccncc1,-12
16,CNc1nc(NCc2ccccc2)nc2ccccc12,78
17,COc1cc(OC)c(OC)cc1CNC(C)C,-2
18,CCOc1cc(-c2cc(-c3ccccc3O)nc3ccc4ccccc4c23)cc(Br)c1O,91
19,CCNc1nc(C)cc(Nc2ccc(NS(=O)(=O)c3c(C)noc3C)cc2)n1,92
20,Cc1nn(C)c(NC(=O)c2ccc(C(C)(C)C)cc2)c1C1=CCCCC1,15
21,CCC(=O)N(CCN(C)C)Cc1c(-c2ccccc2)noc1N1CCCCC1,10
22,CCC1(CC)CN(C(=O)c2ccn(C)c(=O)c2)c2ccccc21,2
23,CC[C@](C)(NCCc1c[nH]c2ccccc12)c1nnnn1CCOC,-2
24,COc1ccc(-c2cc3c(N4CCN(C)CC4)nccn3n2)cc1OC,1
25,COc1cccc(N2C(=O)C[C@]3(CC3(c3ccccc3)c3ccccc3)C2=O)c1,39

row,Compound,% Inhibition [%]
1,Cn1c2ccc(Br)cc2c2cc(NS(=O)(=O)c3ccccc3)ccc21,4
2,Cc1ccc(OCCCOc2ccc(CO)nc2)cc1C,3
3,COc1cccc(-c2ccc(=O)n(CCC(=O)N3CCN(Cc4ccc5c(c4)OCO5)CC3)n2)c1,1
4,CC(C)CN(CC(C)(C)C)C(=O)c1cc[nH]n1,-6
5,C[C@@H](CCc1ccccc1)NC(=O)c1cnn2c3c(cnc12)CCCC3,-8
6,c1ccc(-c2nc(C[n+]3ccc4c(c3)CCCC4)cs2)cc1,57
7,CCOC(=O)c1cnc(N2CCCC2)nc1C1CCN(C(=O)OC(C)(C)C)CC1,-2
8,O=C(c1ccc2c(c1)OCO2)N1CCn2c1nc1ccccc12,65
9,Cc1ccc(S(=O)(=O)Nc2ccc(Br)cc2C(=O)Nc2ccc(Oc3ccc(Br)c4ccccc34)c(Cl)c2)cc1,6
10,Cn1nnc(Cn2nnc(-c3ccccc3)n2)n1,-11
11,COc1cc(OC)c(NC(=O)COc2ccccc2-c2nc3ccccc3s2)cc1Cl,0
12,CS(=O)(=O)n1c(CCCc2ccccc2)nc2ccccc21,1
13,CNC(=O)N1CCN(c2cc(C)nc(C3CC3)n2)CC1,-18
14,CCc1ccc(NC(=O)[C@H](C)N2CCC(NS(=O)(=O)c3cccs3)CC2)cc1,70
15,Cc1ccc(CNC(=O)c2csnn2)n1C,-1
16,Oc1ccccc1CCN[C@H]1CCc2ccc(F)cc21,98
17,CC(C)NC(=O)[C@H](C)N(C)Cc1nccn1CC(F)(F)F,-1
18,COC(=O)c1ccc(C)c(NC(=O)c2ocnc2C2CC2)c1,2
19,CC1=CC(=[N+](CCO)CCO)C=C/C1=C(\c1ccc(N(CCO)CCO)cc1C)c1ccccc1Cl,91
20,Cc1ccccc1Cn1nc2ccc(S(=O)(=O)N3CCOCC3)cn2c1=O,4
21,Cc1cc(C)n(-c2nc(Nc3ccc(Cl)cc3)nc(Nc3ccc(Cl)cc3)n2)n1,82
22,O[C@@H](Cc1ccc2ccccc2n1)c1ccccc1,-5
